Active and inactive are the calls of the source. Unless noted, no rule for the calls is given here.
Experiments:
[1] = compound effects on lung adenocarcinoma cell viability – A549, calcein-AM fluorescence, 48 h, basal, profiling panel (AID 1162); details: higher = more signal; also: test concentration not given here
[2] = compound effects on differentiated 3T3-L1 adipocyte viability – cell-based, 3T3-L1 adipocytes, calcein-AM fluorescence, 48 h, basal, profiling panel (AID 1163); details: 3T3-L1 adipocytes viability, higher = more signal; also: test concentration not given here
[3] = compound effects on hepatocellular carcinoma cell viability – HepG2, calcein-AM fluorescence, 48 h, basal, profiling panel (AID 1164); details: higher = more signal; also: test concentration not given here
[4] = compound effects on multiple myeloma cell viability – MM1S, calcein-AM fluorescence, 48 h, basal, profiling panel (AID 1165); details: higher = more signal;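 also: viability of MM1S multiple myeloma cells under basal unstimulated conditions; test concentration not given here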
[5] = calcein-AM signal in unstimulated myeloma cells – cell-based, calcein-AM fluorescence, 48 h, PK04 Diversity Set, profiling panel (AID 1166); details: RPMI8226 myeloma viability, higher = more signal;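 also: cells grown under basal conditions without added stimulus; test concentration not given here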
[6] = JC-1 mitochondrial signal, unstimulated HepG2 cells – cell-based, JC-1 fluorescence, 24 h, 100 nL compound, profiling panel (AID 1167); details: HepG2 mitochondrial potential, higher = more signal; also: test concentration not given here
[7] = JC-1 mitochondrial signal, unstimulated adipocytes – cell-based, JC-1 fluorescence, 3T3-L1 adipocytes, 24 h, 100 nL compound, profiling panel (AID 1168); details: JC-1 mitochondrial fluorescence, higher = more signal, called active from +8 up or from −8 down; also: test concentration not given here
[8] = JC-1 mitochondrial signal, unstimulated myeloma cells – cell-based, JC-1 fluorescence, RPMI8226, 24 h, 100 nL compound, profiling panel (AID 1169); details: JC-1 mitochondrial potential fluorescence, higher = more signal; also: test concentration not given here
[9] = JC-1 mitochondrial signal, unstimulated MM1S myeloma – cell-based, JC-1 fluorescence, 24 h, 100 nL compound, profiling panel (AID 1170); details: MM1S mitochondrial potential, higher = more signal; also: test concentration not given here
[10] = resazurin metabolic signal in A549 cells – cell-based, resazurin fluorescence, 24 h, PK04 Diversity Set, profiling panel (AID 1171); details: A549 viability, higher = more signal, called active from +8 up or from −8 down; also: test concentration not given here
[11] = resazurin metabolic signal in HepG2 cells – cell-based, resazurin fluorescence, 24 h, PK04 Diversity Set, profiling panel (AID 1172); details: HepG2 viability, higher = more signal; also: test concentration not given here
[12] = budding yeast growth changes without added modifier – OD600, strain BY4716, 24 h, basal condition, primary screen (AID 1173); details: S. cerevisiae BY4716 growth, OD600, 24 h; higher = more signal, called active from +8 up or from −8 down
[13] = viability profiling in MM1S myeloma cells – cell-based, resazurin fluorescence, basal, 24 h, PK04 Diversity Set, profiling panel (AID 1174); details: higher = more signal, called active from +8 up or from −8 down; also: test concentration not given here
[14] = molecular target: Dihydroorotate dehydrogenase (quinone), mitochondrial (Plasmodium falciparum (isolate 3D7)) (UniProt Q08210); experiment: inhibition of P. falciparum DHODH – biochemical, C-terminal His tag, absorbance 600 nm, primary screen (AID 1175); details: PfDHODH enzyme, DCIP absorbance 600 nm; higher = more signal, called active from +8 up or from −8 down;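 also: recombinant parasite enzyme with a five histidine tag at its C terminus; test concentration not given here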
[15] = inhibition of PAO1 biofilm formation – strain PAO1, LB-PBS medium, absorbance 600 nm, primary screen (AID 1176); also: test concentration not given here; details: P. aeruginosa PAO1 growth/biofilm, A600, 12 h; higher = more signal
[16] = growth modulation of vineyard yeast isolate – strain RM11-1a, OD600, basal, 24 h, primary screen (AID 1177);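 also: cultures grown under basal conditions with no added stressor; test concentration not given here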; details: S. cerevisiae RM11-1a growth, OD600, 24 h; higher = more signal, called active from +8 up or from −8 down
[17] = growth of efflux-deficient E. coli DRC39 – strain DRC39, OD650, 24 h, E. coli filamentation inducers, primary screen (AID 1178);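 also: growth measured as culture turbidity by optical density at 650 nm; test concentration not given here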; details: E. coli DRC39 acrAB, higher = more signal, called active from +8 up or from −8 down
[18] = growth of efflux-deficient E. coli DRC39 – strain DRC39, OD650, 48 h, E. coli filamentation inducers, primary screen (AID 1179);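 also: screen aims at cell division blockers that make cells filament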; details: E. coli DRC39 delta-acrAB growth, higher = more signal, called active from +8 up or from −8 down
[19] = viability profiling in RPMI8226 myeloma cells – cell-based, resazurin fluorescence, basal, 24 h, PK04 Diversity Set, profiling panel (AID 1180); details: higher = more signal;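 also: RPMI8826 multiple myeloma cell line at 5000 cells per well; test concentration not given here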
[20] = molecular target: E3 ubiquitin-protein ligase XIAP (Homo sapiens) (UniProt P98170); experiment: small molecules binding XIAP protein – biophysical, small-molecule microarray, fluorescence 635 nm, primary screen (AID 1181); details: higher = more signal;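 also: score merges 667 nm emission and signal to noise over triplicate slides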
E3 ubiquitin-protein ligase XIAP (Homo sapiens), sequence (P98170 whole entry, looked up): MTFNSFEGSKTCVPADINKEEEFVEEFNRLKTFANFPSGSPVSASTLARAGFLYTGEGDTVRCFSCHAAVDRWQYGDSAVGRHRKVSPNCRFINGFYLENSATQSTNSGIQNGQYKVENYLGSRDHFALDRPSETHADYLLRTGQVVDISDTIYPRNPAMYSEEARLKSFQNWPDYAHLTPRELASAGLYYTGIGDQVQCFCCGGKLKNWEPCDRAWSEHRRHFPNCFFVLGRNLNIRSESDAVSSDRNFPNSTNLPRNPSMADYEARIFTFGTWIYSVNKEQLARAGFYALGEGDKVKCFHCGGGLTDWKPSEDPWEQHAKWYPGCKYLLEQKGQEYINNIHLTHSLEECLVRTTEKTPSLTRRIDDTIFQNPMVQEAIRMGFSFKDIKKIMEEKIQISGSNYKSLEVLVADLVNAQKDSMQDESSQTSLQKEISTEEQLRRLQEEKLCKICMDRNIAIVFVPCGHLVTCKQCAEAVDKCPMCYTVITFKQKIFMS

Dihydroorotate dehydrogenase (quinone), mitochondrial (Plasmodium falciparum (isolate 3D7)), sequence (Q08210 whole entry, looked up): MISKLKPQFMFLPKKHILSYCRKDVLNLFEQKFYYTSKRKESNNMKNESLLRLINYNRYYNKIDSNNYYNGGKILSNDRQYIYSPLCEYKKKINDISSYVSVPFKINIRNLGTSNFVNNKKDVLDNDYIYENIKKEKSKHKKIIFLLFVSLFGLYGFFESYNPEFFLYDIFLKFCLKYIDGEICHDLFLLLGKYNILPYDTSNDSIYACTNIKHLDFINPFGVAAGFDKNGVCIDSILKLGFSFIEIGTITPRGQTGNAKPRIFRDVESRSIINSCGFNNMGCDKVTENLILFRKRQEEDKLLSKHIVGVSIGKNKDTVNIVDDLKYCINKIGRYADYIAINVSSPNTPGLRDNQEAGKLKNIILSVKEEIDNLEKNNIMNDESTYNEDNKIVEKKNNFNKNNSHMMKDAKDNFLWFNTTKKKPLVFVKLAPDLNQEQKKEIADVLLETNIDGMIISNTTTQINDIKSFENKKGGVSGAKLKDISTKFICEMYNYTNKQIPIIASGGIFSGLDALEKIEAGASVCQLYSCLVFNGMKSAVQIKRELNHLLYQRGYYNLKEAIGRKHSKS

SMILES | z-score [1] | z-score [2] | z-score [3] | z-score [4] | z-score [5] | z-score [6] | z-score [7] | z-score [8] | z-score [9] | z-score [10] | z-score [11] | z-score [12] | z-score [13] | composite z-score [14] | z-score [15] | z-score [16] | z-score [17] | z-score [18] | z-score [19] | composite z-score [20]
CC=CC(O)C1C=CC2C(=O)N(c3ccccc3)C(=O)C2N1Nc1ccccc1F (stereo not given) | -1.68 | -0.161 | -0.182 | 0.807 | -1.85 | -0.866 | -0.961 (inactive) | 0.367 | -0.254 | -0.548 (inactive) | -0.471 | -0.383 (inactive) | -0.424 (inactive) | -0.813 (inactive) | 1.21 (inactive) | 0.503 (inactive) | -0.382 (inactive) | -0.279 (inactive) | -0.788 | 0.181
O=C1O[C@@H](c2ccccc2)[C@@H](c2ccccc2)N2[C@@H](c3ccccc3OCCO)[C@]3(C(=O)Nc4ccc(C#CCCO)cc43)[C@@H](C(=O)N3CCCCCCC3)[C@H]12 | 0.22 | 0.251 | 0.717 | -1.68 | -4.14 | 0.548 | 0.363 (inactive) | -1.11 | -1.63 | -0.184 (inactive) | 0.29 | 0.355 (inactive) | -1.91 (inactive) | -0.452 (inactive) | 1.26 (inactive) | 0.753 (inactive) | -0.291 (inactive) | 0.321 (inactive) | -4.5 | 2.45
COC(=O)[C@@]1(Cc2ccc(OC)cc2)[C@H]2c3cc(C(=O)N(C)C)n(CCO)c3C[C@H]2CN1C(=O)c1ccccc1 | -1.58 | 0.611 | -0.516 | -1.25 | -0.755 | -0.133 | -1.36 (inactive) | -0.577 | -0.327 | -0.0699 (inactive) | -0.822 | 0.474 (inactive) | -1.23 (inactive) | -0.462 (inactive) | 0.33 (inactive) | -0.562 (inactive) | -0.748 (inactive) | -0.173 (inactive) | -0.915 | 0.0223
CC1CC/C=C\[C@H]2OC34C=CCN(c5ccc(Cl)cc5)C(=O)[C@H]3N(CCCCCO)C(=O)[C@]4(C)C2C(=O)O1 (stereo not given in full) | -0.0287 | -0.607 | 0.843 | 0.743 | -0.381 | -0.197 | -0.0396 (inactive) | -0.909 | 1.27 | -0.194 (inactive) | -0.773 | 0.0314 (inactive) | 0.421 (inactive) | 1.22 (inactive) | -0.801 (inactive) | 0.0329 (inactive) | -0.113 (inactive) | 0.227 (inactive) | 0.0738 | 0.102
C[C@H]1NC(=O)[C@@]23C(=O)N[C@@H](Cc4ccccc4)C2[C@H](C)[C@@]2(C)O[C@H]2C3/C=C/C/C=C\CNC(=O)[C@H](Cc2ccccc2)NC1=O (stereo not given in full) | -0.518 | 0.76 | -0.607 | 0.401 | -0.45 | 0.88 | -0.588 (inactive) | 0.331 | 1.02 | 0.0548 (inactive) | -0.466 | 0.303 (inactive) | -0.0253 (inactive) | 0.226 (inactive) | 1.24 (inactive) | 1.31 (inactive) | 0.513 (inactive) | 0.32 (inactive) | 0.0583 | 0.104
COc1ccc(NC(=O)O[C@H]2[C@H](OC(=O)Nc3ccccc3)[C@H](OC(=O)Nc3ccccc3)[C@@H](OC)O[C@@H]2CO)cc1 | -0.985 | 0.998 | -1.29 | -2.7 | -2.72 | -0.186 | -0.0233 (inactive) | -0.339 | -0.261 | -1.44 (inactive) | -1.05 | 0.593 (inactive) | -1.49 (inactive) | 1.59 (inactive) | 0.509 (inactive) | 0.767 (inactive) | 0.124 (inactive) | 0.0606 (inactive) | -0.936 | -0.0599
Cc1ccc(S[C@]2(C(=O)O)CC(=O)N(Cc3cc(C(F)(F)F)cc(C(F)(F)F)c3)[C@@H]2c2ccc(CO)cc2)cc1 | -0.192 | -0.228 | -0.618 | -0.424 | -0.82 | -0.555 | -0.717 (inactive) | 0.83 | -0.694 | -0.0055 (inactive) | -0.403 | -0.54 (inactive) | -0.543 (inactive) | -0.254 (inactive) | 0.761 (inactive) | 0.988 (inactive) | -0.296 (inactive) | -0.526 (inactive) | -0.278 | -0.053
COc1ccc([Si](C)(C)[C@@H]2[C@@H](CC(=O)N3Cc4ccccc4C[C@H]3CO)O[C@]3(C(=O)N(C)c4ccccc43)[C@H]2C)cc1 | -2.16 | 0.0677 | -4.12 | -2.66 | -4.4 | -0.682 | 1.08 (inactive) | -1.14 | -2.28 | -1.42 (inactive) | -1.35 | -2.33 (inactive) | -2.97 (inactive) | 0.0586 (inactive) | 1.81 (inactive) | 1.87 (inactive) | 1.21 (inactive) | 0.403 (inactive) | -4.65 | -0.0095

Reference: PubChem BioAssay
